# Test results as given in PMC11062922 (Nature Chemical Biology, 2023).
# Like-named read-outs stand apart in the source and are kept apart here.
# Tests used:
# Parameters in all cases: species or system human, MV4-11 + K-562 + COLO205 + SK-N-BE2 + OVCAR-8
# EPHB6 = conditions: read-out: apparent Kd, n = 1
# PRKDC = conditions: read-out: apparent Kd, n = 1
# TAOK1 = conditions: read-out: apparent Kd, n = 1
# MERTK = conditions: read-out: apparent Kd, n = 1
# PIM1 = conditions: read-out: apparent Kd, n = 1
# PKN3 = conditions: compound concentrations:0.3nM, 1nM, 3nM, 10nM, 30nM, 100nM, 300nM, by the legend:Standard error of the EC50 estimation as provided by the drc package.; for Kd: read-out: apparent Kd
# AKT1 = conditions: read-out: apparent Kd, compound concentrations: 100 nM and 1000 nM (sheet 'Samples'), n = 1
# CSNK1G1 = conditions: read-out: apparent Kd; compound concentrations: 100 nM and 1000 nM (sheet 'Samples'), CATDS: 5.3431605837735603E-3; n = 1
# IKBKE = conditions: read-out: apparent Kd, n = 1
# IRAK1 = conditions: read-out: apparent Kd, n = 1
# MAP2K5 = conditions: read-out: apparent Kd, compound concentrations: 100 nM and 1000 nM (sheet 'Samples'), n = 1
# MAPK1 = conditions: read-out: apparent Kd, compound concentrations: 100 nM and 1000 nM (sheet 'Samples'), n = 1
# NQO1 = conditions: read-out: apparent Kd; compound concentrations: 100 nM and 1000 nM (sheet 'Samples'), CATDS: 3.59016343581718E-3; n = 1
# PI4KA = conditions: read-out: apparent Kd; compound concentrations: 100 nM and 1000 nM (sheet 'Samples'), CATDS: 7.2985744477334297E-3; n = 1
# PRKCI = conditions: read-out: apparent Kd; compound concentrations: 100 nM and 1000 nM (sheet 'Samples'), CATDS: 3.8239218597995801E-3; n = 1
# RPS6KA5 = conditions: read-out: apparent Kd; compound concentrations: 100 nM and 1000 nM (sheet 'Samples'), CATDS: 4.7822949231481997E-3; n = 1
# STRADA = conditions: read-out: apparent Kd, n = 1
# CDK10 = conditions: read-out: apparent Kd, n = 1
# PAK4 = conditions: compound concentrations:0.3nM, 1nM, 3nM, 10nM, 30nM, 100nM, 300nM, by the legend:Standard error of the EC50 estimation as provided by the drc package.; for Kd: read-out: apparent Kd
# NTRK1 = conditions: read-out: apparent Kd; compound concentrations: 100 nM and 1000 nM (sheet 'Samples'), CATDS: 2.09044703121741E-2; n = 1
# [1] = compound concentrations:100 nM and 1000 nM (sheet 'Samples')
# [2] = 1000nM,R2:0.95736535454590599,slope:1.35169947345033,EC50 Standard Error
# [3] = 1000nM,R2:0.96781137417830099,slope:0.58987671625518001,EC50 Standard Error
# [4] = 1000nM,R2:0.99888452271644701,slope:1.2700915856501001,EC50 Standard Error
# [5] = 1000nM,R2:0.98802455290270397,slope:1.1906156337481999,EC50 Standard Error
# [6] = 1000nM,R2:0.97831665287894598,slope:1.2194506521172099,EC50 Standard Error
# [7] = 1000nM,R2:0.90981556238152395,slope:1.4029304179145099,EC50 Standard Error
# 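Wherever EC50 is given: competition pulldown with Kinobeads ε in cell lysates, inhibitor preincubated 45 min at 4 °C, bound kinases quantified by LC–MS/MS against DMSO control.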
# 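Wherever Kd is given: competition pulldown with Kinobeads ε in cell lysates, inhibitor preincubated 45 min at 4 °C, bound kinases quantified by LC–MS/MS against DMSO control.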
compound,measurement,setting,value
CN1C[C@@H]2Cn3c(c(C4=C(c5cn(C)c6ccccc56)C(=O)NC4=O)c4ccccc43)C[C@H]2C1.Cl [RO0320234-001],potency estimated from few doses,EPHB6; [1],1960 nM
same,potency estimated from few doses,PRKDC; [1],859 nM
same,potency estimated from few doses,TAOK1; [1],1350 nM
O=C1NC(=O)C(N2CCc3ccccc32)=C1c1ccccc1Cl [SB-373598],potency estimated from few doses,EPHB6; [1],615 nM
same,potency estimated from few doses,MERTK; [1],1850 nM
same,potency estimated from few doses,PIM1; [1],923 nM
same,potency estimated from few doses,PRKDC; [1],1200 nM
Cl.NCc1ccc(-c2nc(-c3ccc(Cl)c(O)c3)c(-c3ccncc3)[nH]2)cc1 [SB-476429-A],EC50,PKN3; [2],38.4 nM
same,Kd,PKN3; [2],38.4 nM
Cn1ncc2c(N)ncnc21 [SKF-18267],potency estimated from few doses,AKT1; CATDS: 4.8125130234568303E-3,879 nM
same,potency estimated from few doses,CSNK1G1,716 nM
same,potency estimated from few doses,"EPHB6; compound concentrations: 100 nM and 1000 nM (sheet 'Samples'), CATDS: 4.7916385769682596E-3",887 nM
same,potency estimated from few doses,"IKBKE; compound concentrations: 100 nM and 1000 nM (sheet 'Samples'), CATDS: 4.4054249402622498E-3",1060 nM
same,potency estimated from few doses,"IRAK1; compound concentrations: 100 nM and 1000 nM (sheet 'Samples'), CATDS: 3.5689080514204499E-3",1830 nM
same,potency estimated from few doses,MAP2K5; CATDS: 4.1093022417344298E-3,1250 nM
same,potency estimated from few doses,MAPK1; CATDS: 4.58474987436945E-3,974 nM
same,potency estimated from few doses,"MERTK; compound concentrations: 100 nM and 1000 nM (sheet 'Samples'), CATDS: 9.2588510560485896E-3",294 nM
same,potency estimated from few doses,NQO1,1800 nM
same,potency estimated from few doses,PI4KA,420 nM
same,potency estimated from few doses,"PIM1; compound concentrations: 100 nM and 1000 nM (sheet 'Samples'), CATDS: 7.3887725324269602E-3",412 nM
same,potency estimated from few doses,PRKCI,1500 nM
same,potency estimated from few doses,"PRKDC; compound concentrations: 100 nM and 1000 nM (sheet 'Samples'), CATDS: 6.2124168993476997E-3",547 nM
same,potency estimated from few doses,RPS6KA5,891 nM
same,potency estimated from few doses,"STRADA; compound concentrations: 100 nM and 1000 nM (sheet 'Samples'), CATDS: 3.7902262633519698E-3",1540 nM
same,potency estimated from few doses,"TAOK1; compound concentrations: 100 nM and 1000 nM (sheet 'Samples'), CATDS: 4.9523162341794302E-3",830 nM
COc1ccc(Nc2ncc(C#N)c(Nc3ccccc3C(N)=O)n2)cc1N1CCN(C)CC1.Cl [GSK1558669A],potency estimated from few doses,"CDK10; compound concentrations: 100 nM and 1000 nM (sheet 'Samples'), CATDS: 6.1619993305959599E-3",1450 nM
same,potency estimated from few doses,"IKBKE; compound concentrations: 100 nM and 1000 nM (sheet 'Samples'), CATDS: 7.4158435365071704E-3",548 nM
same,potency estimated from few doses,"IRAK1; compound concentrations: 100 nM and 1000 nM (sheet 'Samples'), CATDS: 7.7027436488320998E-3",467 nM
same,potency estimated from few doses,MAP2K5; CATDS: 8.5242635319968205E-3,318 nM
CCOC(=O)N1CCC(n2cnc(-c3ccc(F)cc3)c2-c2ccnc(N)n2)CC1 [SB-219952],potency estimated from few doses,"MERTK; compound concentrations: 100 nM and 1000 nM (sheet 'Samples'), CATDS: 8.4469178777721397E-3",1410 nM
Cc1ccc(Nc2ccnc(Nc3ccc4c(c3)CS(=O)(=O)C4)n2)cc1O.Cl [GW579362A],potency estimated from few doses,"CDK10; compound concentrations: 100 nM and 1000 nM (sheet 'Samples'), CATDS: 3.9153038455417302E-2",602 nM
same,potency estimated from few doses,MAPK1; CATDS: 2.9087751414108801E-2,1350 nM
CCn1c(-c2nonc2N)nc2c(C#CC(C)(C)O)nc(OCCN)cc21.CCn1c(-c2nonc2N)nc2c(C#CC(C)(C)O)nc(OCCN)cc21.Cl.Cl [GSK902056A],EC50,PAK4; [3],5300 nM
same,Kd,PAK4; [3],4860 nM
same,EC50,PKN3; [4],10.2 nM
same,Kd,PKN3; [4],10.2 nM
Cc1cccc(Nc2nc(N[C@H]3CCCC[C@H]3N)ncc2C(N)=O)c1.Cl [GSK986310C],potency estimated from few doses,STRADA; [1],2120 nM
same,EC50,PAK4; [5],135 nM
same,Kd,PAK4; [5],65.9 nM
Cc1ccc2c(-c3ccncc3)c(-c3ccc(F)cc3)nn2c1.Cl [GW461484A],potency estimated from few doses,CDK10; [1],1410 nM
CCn1c(-c2nonc2N)nc2c(-c3ccccc3)ncc(OCCCN)c21.CCn1c(-c2nonc2N)nc2c(-c3ccccc3)ncc(OCCCN)c21.O=C(O)C(F)(F)F.O=C(O)C(F)(F)F [GSK260205A],potency estimated from few doses,AKT1; CATDS: 6.9127027959846404E-2,157 nM
NCCNS(=O)(=O)c1ccc(-c2ccnc3[nH]ccc23)cc1 [GSK977617A],potency estimated from few doses,MERTK; [1],1440 nM
Clc1cc(Cl)cc(Nc2ccnc(Nc3cc(Cl)cc(Cl)c3)n2)c1 [GSK175726A],potency estimated from few doses,"EPHB6; compound concentrations: 100 nM and 1000 nM (sheet 'Samples'), CATDS: 8.5475708332426303E-3",1630 nM
same,potency estimated from few doses,"PRKDC; compound concentrations: 100 nM and 1000 nM (sheet 'Samples'), CATDS: 1.07981791880609E-2",607 nM
O=C1N=C(NCCc2ccc(Cl)cc2)S/C1=C\c1ccc2ncccc2c1 [RO4498479-000],potency estimated from few doses,"EPHB6; compound concentrations: 100 nM and 1000 nM (sheet 'Samples'), CATDS: 6.9765900844718596E-3",1660 nM
same,potency estimated from few doses,"PIM1; compound concentrations: 100 nM and 1000 nM (sheet 'Samples'), CATDS: 9.1477666322176705E-3",691 nM
CCn1c(-c2nonc2N)nc2c(C#CC(C)(C)O)nc(OCCNC)cc21.Cl [GSK949675A],EC50,PAK4; [6],316 nM
same,Kd,PAK4; [6],218 nM
same,EC50,PKN3; [7],89.8 nM
same,Kd,PKN3; [7],89.8 nM
CN(c1ccc(NC(=O)N2CCN(CCCN3CCOCC3)CC2)cc1)c1ccnc(Nc2ccc(CS(C)(=O)=O)cc2)n1.Cl [GW830899A],potency estimated from few doses,MAPK1; CATDS: 2.6373806441713499E-2,807 nM
CNC(=O)c1ccccc1Nc1nc(Nc2ccc(N3CCOCC3)cc2)ncc1Cl.Cl [GSK1576028A],potency estimated from few doses,IKBKE; [1],1540 nM
same,potency estimated from few doses,IRAK1; [1],1020 nM
CN(C)CC(O)COc1ccc(Nc2nccc(-c3cnn4nc(N5CCOCC5)ccc34)n2)cc1 (stereo not drawn) [GW767488X],potency estimated from few doses,CDK10; [1],1360 nM
same,potency estimated from few doses,IKBKE; [1],2010 nM
same,potency estimated from few doses,IRAK1; [1],80 nM
CCN(CC)Cc1ccc(Nc2nccc(-c3cnn4ncccc34)n2)cc1 [GW780056X],potency estimated from few doses,NTRK1,1140 nM
